Drawing on PubChem BioAssay AID588852 (The Scripps Research Institute Molecular Screening Center, 2011), this text covers inhibition for 90 molecules.

The structures appear in SMILES notation. The campaign covered roughly 360,000 compounds. About 4,600 (1.3%) were called active. The list comes from a sample in which actives are over-represented; it also holds similar structures and randomly drawn compounds. Unmarked numbers belong to inactive results.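 Rule for the calls: active = percent inhibition above its own plate's cutoff, namely the mean of that plate's compound wells plus 3 SD; inactive = the rest.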

The inhibition is the drop in the measured response relative to a control, in per cent.

Muscarinic acetylcholine receptor M1 (Homo sapiens), sequence (P11229 whole entry, looked up): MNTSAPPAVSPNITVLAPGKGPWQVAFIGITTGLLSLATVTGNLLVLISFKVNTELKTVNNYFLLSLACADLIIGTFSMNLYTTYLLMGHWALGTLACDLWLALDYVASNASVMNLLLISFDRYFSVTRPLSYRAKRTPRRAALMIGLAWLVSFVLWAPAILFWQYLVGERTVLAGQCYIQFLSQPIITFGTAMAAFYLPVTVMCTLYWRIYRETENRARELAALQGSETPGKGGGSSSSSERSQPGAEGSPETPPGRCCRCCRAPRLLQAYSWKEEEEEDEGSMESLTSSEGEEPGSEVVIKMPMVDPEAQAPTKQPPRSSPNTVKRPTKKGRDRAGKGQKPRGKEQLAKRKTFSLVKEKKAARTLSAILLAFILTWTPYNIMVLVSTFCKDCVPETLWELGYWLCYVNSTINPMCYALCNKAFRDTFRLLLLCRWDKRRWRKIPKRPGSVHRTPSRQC

This assay concerns the target Muscarinic acetylcholine receptor M1 (Homo sapiens) (UniProt P11229). In words: human M1 muscarinic receptor antagonists, primary screen, CHO-K1 cells, Fluo-8 calcium fluorescence, 1536-well (AID 588852).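 Note: peak over basal fluorescence ratio during 140 s after agonist addition; 0% = ACh EC80 plus DMSO and 100% = DMSO alone without agonist.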 As to conditions: CHO-K1 hM1, Fluo-8 calcium fluorescence, ACh EC80 antagonist; at 3 µM; active compounds read high.
With `COc1ccc(S(=O)(=O)NCCCCOc2ccc(Cl)cc2)cc1`, the inhibition is 32.6% (active).
For `Cc1cc(OCCN2CCCC2)ccc1C(C)C`, the inhibition is -3.45%.
For `COc1ccc(CN(C)C(=O)c2cc(-c3ccc(C)cc3C)nc3ccccc23)c(OC)c1OC` the value was 26.6% (active); for `CN1OC[C@@H]2CN(C(=O)C(C)(C)C)[C@H](c3ccc(-n4ccnc4)cc3)C[C@@H]21`, 13.8%.
For `COc1ccccc1NC(=O)COC(=O)c1ccccc1SCC(=O)N1CCCC1` the value was -4.49%.
For `COc1cc(C(C(=O)NC2CCCC2)N(Cc2ccccc2)C(=O)c2snc(C(N)=O)c2N)ccc1O` (stereo not given) the value was 0.09%.
For `CCOc1ccc(CCN2C(=S)N([C@@H](CC(C)C)CN3CCC[C@@H]3CN3C(=S)NC[C@@H]3Cc3ccc(O)cc3)C[C@@H]2Cc2ccc(O)cc2)cc1`, the inhibition was -5.61%.
On to `COc1cccc(NC(=O)CN(C)C(=O)CSCc2nc3scc(-c4cccs4)c3c(=O)[nH]2)c1`, for which the inhibition is -1.71%.
For the molecule `COc1ccc(-c2cc3c(c4c2ccn4C)C2CCC3C2)cn1` (stereo not given), the inhibition is 3.78%.
For `CC(=O)n1cc([C@@H]2C=C(C(=O)N3CCN(Cc4ccc5c(c4)OCO5)CC3)O[C@H](OCc3ccc(CO)cc3)C2)c2ccccc21` the value was 15.6%; for `COc1cc(C(=S)NC2CCCCC2)ccc1O`, 99.6% (active); for `CCC(C)Sc1nc2c(cnn2-c2ccc(F)cc2)c(=O)[nH]1` (stereo not given), -10.5%.
As for `Cc1nn(-c2ccccc2)c2sc(C(=O)N(Cc3ccco3)C(C)C(=O)NC(C)(C)C)cc12` (stereo not given), the inhibition was -7.09%.
For `Cc1ccc(NC(=O)CN2CCc3ccccc3C2)cc1C` the value was -11%; for `CCOc1ccc(CCNC(=O)C2=C(C)C(=O)OC23CCC(C)CC3)cc1OCC` (stereo not given), -7.29%; for `COC(=O)CCCC1=CC2=C(c3ccccc3)C(=O)C(C)(OC(=O)C3CCCC3)C(=O)C2=CN1c1ccc(OC)cc1` (stereo not given), 4.39%.
As for `CCCOc1ccc(F)cc1-c1cc(C(=O)Nc2ccc(F)c(Cl)c2)[nH]n1`, the inhibition was 58.9% (active).
Regarding `COc1ccccc1CN1CCN(C(c2ccccc2)c2ccccc2)CC1`, the inhibition was 63.6% (active).
For `COc1ccc(NC(=O)COC(=O)C2COc3ccccc3O2)cc1` (stereo not given) the value was -2.48%; for `Cn1c(=O)n(C)c2cc(NS(=O)(=O)c3ccc(F)cc3)ccc21`, 4.92%; for `COc1cccc(/C=N/Nc2cc(C)nc(-c3ccccc3O)n2)c1O`, 37% (active).
For `CC(=O)Nc1ccc(S(=O)(=O)N2CCC(C(=O)NC3CC3)CC2)cc1` the value was -7.82%; for `O=C(Nc1ccc(F)cc1)C1CCN(C(=O)c2ccc([N+](=O)[O-])cc2)CC1`, -0.31%.
For `O=C(OCC(=O)N1CCc2ccccc21)C1CCCN1S(=O)(=O)c1ccc(Cl)cc1` (stereo not given), the inhibition is -8.54%.
For `CCc1ccc(NC(=O)C(=O)N/N=C(\C)CC(=O)NCCOC)cc1` the value was -7.5%; for `O=C1C2C3C=CC(C3)C2C(=O)N1c1ncc([N+](=O)[O-])s1` (stereo not given), -4.85%.
Consider `O=C(COc1ccccc1)Nc1nonc1NC(=O)COc1ccccc1`, for which the inhibition was 3.1%.
Turning to `Cc1sc2ncn(CC(=O)NCCCC(=O)N3CCN(c4ccccc4F)CC3)c(=O)c2c1C`, the inhibition is 9.4%.
On to `COc1ccc(S(=O)(=O)NC(C)C(=O)NCc2ccncc2)cc1Cl` (stereo not given), for which the inhibition was 25.1% (active).
As to `Cc1ccc(S(=O)(=O)N2CCN(c3ncnc4ccccc34)CC2)cc1`, the inhibition was 35.8% (active).
For `C/C=C(\C)C(=O)NCCN1C2=NC[C@H](Cc3ccc(O)cc3)N2C[C@@H]1Cc1ccc(OC)cc1` the value was -3.4%; for `N#C/C(=C\c1ccc(N2CCOCC2)o1)C(=O)N1CCOCC1`, -4.72%; for `CNS(=O)(=O)c1ccc(N2CCCC2=O)c([N+](=O)[O-])c1`, -23.5%.
For `CN1CCN(c2ccc([N+](=O)[O-])c(Sc3nc4ccccc4[nH]3)c2)CC1` the value was -0.69%; for `Cc1ccc(S(=O)(=O)c2nc(NCCCn3ccnc3)sc2Cl)cc1`, 29.2% (active); for `COc1ccc(C)cc1NC(=S)Nc1ccccc1SC`, -4.63%.
For `COCc1c(C(=O)N/N=C(\C)c2ccncc2)nnn1-c1nonc1N` the value was -10.9%; for `Cc1ccc(S(=O)(=O)N2CCC(C(=O)N[C@@H](C)C(=O)NCc3ccccc3)CC2)cc1`, 4.54%; for `COc1ccc(-c2cc(C(=O)NCCCN3CCCC3=O)c3ccccc3n2)cc1OC`, 19.9%.
As for `COc1ccc(-c2nc3c(s2)CCc2onc(-c4ccc(OC)cc4)c2-3)cc1`, the inhibition is -8.59%.
For `CSCCNCc1cn(-c2ccc(F)cc2F)nc1-c1ccccc1C` the value was -13.6%.
For `CCc1nc2c(OCc3ccccc3)cccn2c1N(C)C(=O)c1ccco1` the value was -4.6%.
`Cc1nnc(NC2=NCCCCC2)o1`: the inhibition is 4.98%.
On to `CCCCNC(=O)c1nc(C2CCN(S(=O)(=O)c3ccc(F)c(F)c3)CC2)oc1-c1cccc(C(F)(F)F)c1`, for which the inhibition was -12%.
`CCSC1=NCCN1S(=O)(=O)c1ccc(F)cc1`: the inhibition was 7.85%.
For `CCN(CC(=O)Nc1c(F)cccc1F)C(=O)Cc1cccs1` the value was -16.3%; for `CN1CCN(CCCCOc2ccccc2-c2ccccc2)CC1`, -6.34%.
For `Cc1ccc(-c2nc3ccc(Br)cn3c2Cc2ccccc2C(F)(F)F)cc1` the value was -2.72%; for `CCOc1ccc(Nc2nc(Cc3nnc(SCC(=O)c4ccc(C)cc4)o3)cs2)cc1`, 13% (active); for `O=C(NCC1CCCO1)c1ccccc1-c1nc(-c2ccccc2Cl)no1` (stereo not given), 6.15%.
For `CCN(CC)CCNC(=O)c1ccc(NC(=O)c2cc(-c3ccncc3)nc3ccccc23)cc1` the value was 45.5% (active); for `CCCn1c(C2CCCN2c2nc(-c3ccc(C)cc3)cs2)nc2cc(Cl)c(N3CCCCC3)cc21` (stereo not given), -10.7%; for `COc1ccc(S(=O)(=O)N2CCN(C(=O)N(C)C)C2C)cc1` (stereo not given), -7.85%.
As for `COc1ccc(CCNC(=O)COC(=O)c2ccc[nH]c2=O)cc1`, the inhibition was -7.65%.
Consider `Cc1cc2oc(=O)cc(CN(C)Cc3ccccc3)c2cc1Cl`, for which the inhibition is -3.35%.
For `COc1ccc(CCNC2=C(Cl)C(=O)N(Cc3ccccc3)C2=O)cc1OC`, the inhibition was 13.4%.
For `O=C(Nn1cnnc1)c1cc(Cl)ccc1Cl` the value was -9.41%; for `CC1=C2C(=O)OC(c3ccoc3)C2(C)CCC1` (stereo not given), -3.46%; for `Cc1ccccc1N1CCN(CCCOc2ccc3c(C)cc(=O)oc3c2)CC1`, 39.5% (active).
For `CN(C)C(=O)c1cccc(-c2cnc3c(NC=O)cc(-c4ccc(F)cc4)cn23)c1` the value was -4.58%; for `CCN(CC)CCNC(=O)c1ccc(NC(=O)c2c(F)cccc2Cl)cc1`, -0.98%.
`CCOc1ccc(C(=O)Nc2ccc(S(=O)(=O)Nc3cc(C)on3)cc2)cc1`: the inhibition is 0.49%.
For `COc1ccc(CNC(=O)C(c2ccc(O)cc2)N(Cc2ccco2)C(=O)c2snc(C(N)=O)c2N)cc1` (stereo not given) the value was 34.8% (active).
For `CCCC(O)(c1ccc(OC)cc1)C(CN(C)C)c1ccccc1` (stereo not given) the value was -7.01%.
On to `Cc1ccc(S(=O)(=O)NC(C)C(=O)NCc2ccc(Cl)cc2)cc1` (stereo not given), for which the inhibition is 5.87%.
For `CCN1CCC(O)(/C=C/c2ccc(C)cc2)C(C(=O)/C=C/c2ccc(C)cc2)C1` (stereo not given) the value was 5.04%; for `Cc1cc(Br)cn2c(Cc3ccsc3)c(-c3ccc(C#N)cc3)nc12`, -2.47%.
Take `COc1cc(C(=S)N2CCOCC2)ccc1O`: the inhibition is 0.12%.
For `CN(C)CC/C=C1\c2ccccc2CSc2ccccc21` the value was 96.1% (active); for `O=C(CSc1nnc2c(n1)[nH]c1ccccc12)NC1CCCCC1`, -3.99%; for `COc1ccccc1Oc1ccc(S(=O)(=O)Nc2cccnc2)cc1`, 35.1% (active).
Take `COc1cccc(CNc2nc(NCc3ccccc3OC)nc3ccsc23)c1`: the inhibition was 24.1%.
Take `CC1(C(=O)NS(=O)(=O)c2ccccc2)CCN1C(=O)Cc1ccc(-c2ccccc2)cc1` (stereo not given): the inhibition was -13%.
As for `CC(=O)N1CCc2c(sc(NC(=O)CCS(=O)(=O)c3ccc(C)cc3)c2C(N)=O)C1`, the inhibition is -9.37%.
For the molecule `CC1(C)CC(N2CCN(C(c3ccccc3)c3ccccc3)CC2)=CC(=[N+]2CCCCC2)C1`, the inhibition was 72.8% (active).
For `CC1=C(C(=O)N2CCOCC2)CC(CC(=O)NCc2cccs2)C(=O)N1CCCN1CCCC1=O` (stereo not given) the value was 4.82%; for `O=S1(=O)C[C@@H](N2CCN(CCO)CC2)[C@H](COCc2ccccc2)N1`, 8.79%; for `CCOC(=O)c1ccc(NC(=O)CS(=O)(=O)c2cn(CC)c3ccccc23)cc1`, -2.75%.
For `C/C(O)=C\c1nc(=O)c2c(C)cc(C)nc2n1-c1ccccc1` the value was -3.66%; for `CC(C)c1nc2sc3c(c2c(=O)n1N)CC(C)(C)OC3`, -0.09%; for `Cn1c2ccccc2c2c(C(=O)N3CCN(c4ccc(F)cc4)CC3)cn(C3CCCC3)c(=O)c21`, 29.7% (active).
In the case of `CC/C(=N\NC(=S)NC(C)C)c1ccc(OC(F)F)cc1`, the inhibition was 8.57%.
For `COc1ccc(OC)c(-c2c(=O)n(OCc3ccccc3Br)c3ccccc3[n+]2[O-])c1` the value was -8.89%; for `Cc1occc(=O)c1OCc1ccc(F)cc1`, -6.78%; for `COC(=O)CCCCC1=CCC2C(=O)C=C(O)C2C1` (stereo not given), 4.53%.
For `O=C(NCC(=O)N(Cc1cccs1)C(C(=O)NC1CCCCC1)c1ccco1)c1cccs1` (stereo not given) the value was 35.6% (active).
As for `CC(=O)c1c(N)n(C)c(=O)n(C)c1=O`, the inhibition was -33.5%.
As for `Cc1cc(C)n2nc(C(=O)OCC(=O)N(CCC#N)c3ccc(F)cc3)nc2n1`, the inhibition is -14.2%.
For `Cc1onc(-c2ccccc2)c1-c1nnc(COC(=O)c2ccc(N(C)C)cc2)o1` the value was 99.9% (active); for `CC(=O)C1=CCC(c2ccccc2)N(S(=O)(=O)c2ccc(C)cc2)C1` (stereo not given), -10.8%.
